Compounds without any hit were thinned out: in the full panel of roughly 79,000, 15% have a hit. The source made the active and inactive calls. Rule as the data show it: active = growth inhibition above about 70%; inactive = the rest.
Legend:
[1] = NCI Yeast Anticancer Drug Screen. Data for the rad14 strain (AID 159);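 also: 0% = growth of vehicle-treated control cultures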; details: S. cerevisiae rad14 strain growth inhibition, active compounds read high
In short: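 Test compounds were applied to a repair-deficient yeast strain. Its growth was then compared with that of cultures given vehicle alone, and inhibition was expressed relative to those controls.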

[2] = NCI Yeast Anticancer Drug Screen. Data for the sgs1 mgt1 strain (AID 161);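 also: 0% = growth of cultures given vehicle only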; details: S. cerevisiae sgs1 mgt1 strain, active compounds read high
In short: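 This yeast growth screen uses a strain with defined DNA-repair lesions; compound-treated growth is compared with vehicle-treated growth.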

[3] = NCI Yeast Anticancer Drug Screen. Data for the CLN2oe strain (AID 163);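 also: 0% = growth of vehicle-only control cultures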; details: S. cerevisiae CLN2oe strain, active compounds read high
In short: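 Cells of an engineered yeast line with disturbed cell-cycle regulation are treated with compound. Inhibition of growth is then calculated relative to the vehicle-treated reference.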

[4] = NCI Yeast Anticancer Drug Screen. Data for the cln2 rad14 strain (AID 165);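 also: 0% = growth equal to vehicle treated cultures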; details: S. cerevisiae cln2 rad14 strain, active compounds read high
In short: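 Strain: cln2 rad14 yeast, altered in cell cycle control and DNA damage repair. Read-out: growth inhibition vs vehicle.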

[5] = NCI Yeast Anticancer Drug Screen. Data for the bub3 strain (AID 167); details: S. cerevisiae bub3 mutant strain, active compounds read high
In short: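 Yeast carrying a defined mutation is treated with each compound, and growth is compared with that of vehicle-exposed cells to give inhibition.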

[6] = NCI Yeast Anticancer Drug Screen. Data for the wt2 strain (AID 169);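 also: 0% = growth of vehicle-treated yeast cultures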; details: S. cerevisiae wt2 strain growth inhibition, active compounds read high
In short: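 Growth of compound-treated yeast is measured and expressed as inhibition relative to vehicle-only controls.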

[7] = NCI Yeast Anticancer Drug Screen. Data for the mlh1 strain (AID 171);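 also: 0% = growth of vehicle-treated control cultures of the same strain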; details: S. cerevisiae mlh1 strain growth inhibition, active compounds read high
In short: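 Test agents were incubated with yeast bearing a defined DNA damage repair or cell cycle control alteration; values are growth inhibition normalised to vehicle-treated cultures.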

[8] = NCI Yeast Anticancer Drug Screen. Data for the sgs1 strain (AID 173);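 also: 0% = growth of vehicle-only control cultures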; details: S. cerevisiae sgs1 mutant, active compounds read high
In short: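 Strain with an altered DNA repair or cell cycle pathway exposed to compound. Growth then measured. Value = inhibition versus vehicle control.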

[9] = NCI Yeast Anticancer Drug Screen. Data for the mlh1 rad18 strain (AID 175); details: S. cerevisiae mlh1 rad18 strain growth inhibition, active compounds read high
In short: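 A repair-deficient yeast strain is exposed to test compound, and growth is scored relative to vehicle-treated controls.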

[10] = NCI Yeast Anticancer Drug Screen. Data for the rad18 strain (AID 177); details: S. cerevisiae rad18 mutant growth inhibition, active compounds read high
In short: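 DNA-repair-defective yeast; compound treatment; growth inhibition scored against vehicle.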

[11] = NCI Yeast Anticancer Drug Screen. Data for the wt1 strain (AID 149);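 also: 0% = growth of vehicle-treated wt1 cultures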; details: S. cerevisiae wt1 strain (SPY 50644) growth inhibition, active compounds read high
In short: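 wt1 yeast, compound-treated; % growth inhibition vs vehicle control.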

[12] = NCI Yeast Anticancer Drug Screen. Data for the rad50EPP+ strain (AID 151);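 also: 0% = growth of vehicle-treated control cultures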; details: S. cerevisiae rad50 mutant strain, active compounds read high
In short: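 Measured: growth inhibition of rad50EPP+ yeast. Reference: vehicle-treated controls. Screen uses strains with defined genetic alterations in DNA damage repair or cell cycle control.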

[13] = NCI Yeast Anticancer Drug Screen. Data for the mgt1 strain (AID 153); details: S. cerevisiae mgt1 mutant growth inhibition, active compounds read high
In short: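 Compounds were applied to mgt1 mutant yeast, and growth was then compared against vehicle-treated control cultures to give percent inhibition.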

[14] = NCI Yeast Anticancer Drug Screen. Data for the rad50 strain (AID 155);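 also: 0% = growth of vehicle-only cultures of the same strain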; details: S. cerevisiae rad50 strain growth inhibition, active compounds read high
In short: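 Genetically altered yeast (DNA repair pathway); compound treatment; growth inhibition vs vehicle ctrl.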

[15] = NCI Yeast Anticancer Drug Screen. Data for the mec2-1 strain (AID 157); details: S. cerevisiae mec2-1 strain, active compounds read high
In short: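 Compounds were applied to mec2-1 yeast cells. Their growth was then compared with that of vehicle-treated cultures to give growth inhibition.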

[16] = at 5.0 µM (retest, dose inferred, filed as 0.5)
[17] = at 50.0 µM (retest, dose inferred, filed as 5.0)

Measured: growth inhibition

N=C1N=Nc2nc(C3(c4nc5n(c4O)C(=N)N=N5)Cc4ccccc4C3=O)c(O)n21 (stereo not drawn)
active: [1]; at 100.0 µM 99% | [2]; [17] 70% | [5]; at 50.0 µM 85.5% | [5]; at 100.0 µM 86% | [6]; at 100.0 µM 89% | [7]; at 100.0 µM 95% | [8]; at 33.0 µM 74% | [8]; at 100.0 µM 95% | [9]; at 50.0 µM 92.7% | [10]; at 33.0 µM 75% | [10]; at 100.0 µM 96%
inactive: [2]; [16] 7% | [2]; at 50.0 µM 67% | [3]; at 1.2 µM 1% | [3]; at 3.7 µM 8% | [3]; at 11.0 µM 15% | [3]; at 33.0 µM 9% | [3]; at 100.0 µM 8% | [4]; [16] 13% | [4]; [17] 10% | [4]; at 50.0 µM 23.2% | [5]; at 1.2 µM 4% | [5]; at 3.7 µM 6% | [5]; [16] 0% | [5]; at 11.0 µM 9% | [5]; at 33.0 µM 45% | [5]; [17] 42% | [6]; at 1.2 µM 4% | [6]; at 3.7 µM 16% | [6]; at 11.0 µM 11% | [6]; at 33.0 µM 32% | [7]; at 1.2 µM 1% | [7]; at 3.7 µM 5% | [7]; at 11.0 µM 14% | [7]; at 33.0 µM 68% | [8]; at 1.2 µM 4% | [8]; at 3.7 µM 10% | [8]; at 11.0 µM 21% | [9]; [16] -63% | [9]; [17] 57% | [10]; at 1.2 µM 3% | [10]; at 3.7 µM 11% | [10]; at 11.0 µM 23%

CN(C)CCNC(=O)c1cccc2c1Oc1c(cccc1[N+](=O)[O-])O2
inactive: [11]; at 1.2 µM -13% | [11]; at 3.7 µM -20% | [11]; at 11.0 µM -14% | [11]; at 33.0 µM -12% | [11]; at 100.0 µM 29% | [12]; at 1.2 µM 0% | [12]; at 3.7 µM 9% | [12]; at 11.0 µM 3% | [12]; at 33.0 µM 26% | [12]; at 100.0 µM 68% | [13]; at 1.2 µM 9% | [13]; at 3.7 µM 17% | [13]; at 11.0 µM 16% | [13]; at 33.0 µM 30% | [13]; at 100.0 µM 60% | [14]; at 1.2 µM 6% | [14]; at 3.7 µM 10% | [14]; [16] 29% | [14]; at 11.0 µM 24% | [14]; at 50.0 µM 32.6% | [15]; at 1.2 µM -12% | [15]; at 3.7 µM -23% | [15]; [16] -7% | [15]; at 11.0 µM -20% | [15]; at 33.0 µM -9% | [15]; [17] 16% | [15]; at 50.0 µM 7.85% | [15]; at 100.0 µM 56% | [1]; at 1.2 µM -12% | [1]; at 3.7 µM -12% | [1]; at 11.0 µM -10% | [1]; at 33.0 µM -8% | [1]; at 100.0 µM 40% | [3]; at 1.2 µM 24% | [3]; at 3.7 µM 12% | [3]; at 11.0 µM 20% | [3]; at 33.0 µM 6% | [3]; at 100.0 µM 58% | [4]; [16] 47% | [4]; [17] 38% | [4]; at 50.0 µM 14.4% | [5]; at 1.2 µM 25% | [5]; at 3.7 µM 31% | [5]; [16] 20% | [5]; at 11.0 µM 13% | [5]; at 33.0 µM 26% | [5]; [17] 29% | [5]; at 50.0 µM 0.95% | [6]; at 1.2 µM -37% | [6]; at 3.7 µM -27% | [6]; at 11.0 µM -40% | [6]; at 33.0 µM -37% | [6]; at 100.0 µM 26% | [7]; at 1.2 µM 15% | [7]; at 3.7 µM 13% | [7]; at 11.0 µM 18% | [7]; at 33.0 µM 38% | [8]; at 1.2 µM -10% | [8]; at 3.7 µM 2% | [8]; at 11.0 µM -1% | [8]; at 33.0 µM 2% | [8]; at 100.0 µM 48% | [9]; [16] 15% | [9]; [17] 29% | [9]; at 50.0 µM 18.4% | [10]; at 1.2 µM -3% | [10]; at 3.7 µM 0% | [10]; at 11.0 µM -5% | [10]; at 33.0 µM 13% | [10]; at 100.0 µM 69%
active: [14]; at 33.0 µM 76% | [14]; [17] 72% | [14]; at 100.0 µM 95% | [5]; at 100.0 µM 74% | [7]; at 100.0 µM 75%

From PubChem BioAssay (NCI)
